# From PubChem
# Only some compounds are listed: those with a hit (about 2.3% of all), similar ones and a draw of the others.
# CHO-K1 Ca antag = M1 antagonist counterscreen hit in parental CHO-K1 cells. ATP-induced calcium, Fluo-8 fluorescence. inhibition, % at 3 µM. 360,000 compounds, 0.6% hits. AID 602250;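 active = inhibition above a per-plate cutoff, the plate's mean sample inhibition plus 3 SD, cut at about 24% in these data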
# CHRM1 antagonist = blocks human M1 muscarinic receptor | inhibition, % at 3 µM | 360,000 compounds, 1.3% hits | P11229 | CHO-K1 hM1, Fluo-8 calcium fluorescence, ACh EC80 antagonist | AID 588852;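 active = percent inhibition above its own plate's cutoff, namely the mean of that plate's compound wells plus 3 SD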;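 also: peak over basal fluorescence ratio during 140 s after agonist addition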
# Target sequence (P11229 whole entry, looked up): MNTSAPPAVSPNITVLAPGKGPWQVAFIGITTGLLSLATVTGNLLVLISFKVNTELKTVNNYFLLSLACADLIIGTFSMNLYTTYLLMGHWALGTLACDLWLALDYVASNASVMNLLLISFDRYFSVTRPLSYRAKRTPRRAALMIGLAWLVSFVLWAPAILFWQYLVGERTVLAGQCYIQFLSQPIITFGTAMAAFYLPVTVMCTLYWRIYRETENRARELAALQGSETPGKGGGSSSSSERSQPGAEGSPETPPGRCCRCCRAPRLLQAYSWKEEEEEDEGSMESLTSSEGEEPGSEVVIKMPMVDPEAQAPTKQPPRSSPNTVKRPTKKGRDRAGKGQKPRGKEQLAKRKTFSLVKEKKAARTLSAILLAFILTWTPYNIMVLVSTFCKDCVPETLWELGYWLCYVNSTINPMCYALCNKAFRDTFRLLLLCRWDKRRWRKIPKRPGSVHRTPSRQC
# CHO-K1 Ca ag = nonselective activator or artifact in parental CHO-K1 cells. Fluo-8 calcium fluorescence; scaled to maximal ATP response, vehicle zero. activation, % at 3 µM. 360,000 compounds, 0.48% hits. AID 602248; in the data active = activation above about 15%;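 also: untransfected CHO-K1 host cells lacking M1 receptor as counterscreen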
# M1 PAM = positive allosteric modulators of human M1 muscarinic receptor. AID 588819. activation, % at 3 µM. 360,000 compounds, 0.088% hits. CHO-K1 hM1, Fluo-8 calcium fluorescence, ACh EC20; 0% = ACh EC20, 100% = maximal ACh. P11229; in the data active = activation above about 19%, passing the limit was not always enough
# CHRM1 agonist = human M1 muscarinic receptor agonism; 360,000 compounds, 0.33% hits; CHO-K1 hM1, Fluo-8 calcium fluorescence, agonist mode; 0% DMSO, 100% acetylcholine EC100; activation, % at 3 µM; P11229;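 active = activation above the run's mean compound activation plus 3 SD, cut at about 16% in these data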;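 also: peak over basal fluorescence ratio within a 140 s kinetic read after compound addition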
# M1 PAM parental = counter-screen for M1 PAMs: effect in parental CHO-K1 cells; ATP EC20, Fluo-8 calcium fluorescence; 0% at ATP EC20, 100% at ATP max; activation, % at 3 µM; 360,000 compounds, 0.02% hits; AID 602247;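 active = activation above the run cutoff, the mean activation of all test compounds plus 3 SD, cut at about 40% in these data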;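 also: peak over basal fluorescence ratio in a 140 s read after ATP addition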
# A number is an active result; i = inactive; nt = no result shown.
SMILES,CHO-K1 Ca antag,CHRM1 antagonist,CHO-K1 Ca ag,M1 PAM,CHRM1 agonist,M1 PAM parental
Cc1ccc([C@@H]2C[C@H]3CN(Cc4cccc(Cl)c4)C(=O)[C@]34CCCN24)o1,i,i,i,i,i,i
CC1=C(C(=O)N2CCCCCC2)CC(CC(=O)NCc2cccc3ccccc23)C(=O)N1CCC1=CCCCC1 (stereo not given),i,nt,i,nt,nt,i
Cc1cc(=O)[nH]c(SCC(=O)N2CCCC(C)C2)n1 (stereo not given),i,i,i,i,i,i
CC(C)S(=O)(=O)c1cnc(-c2cccnc2)nc1N,i,i,i,i,i,i
CC[C@@H](C(=O)[C@@H](C)[C@@H](O)[C@H](C)CCc1ccc(C)c(O)c1C(=O)O)[C@H]1O[C@](CC)([C@H]2CC[C@](O)(CC)[C@H](C)O2)C[C@@H]1C,i,i,26,i,61,i
O=C(Nc1ccccc1Cl)N1CCCN(c2nc(-c3ccccc3)ns2)CC1,i,i,i,i,i,i
CCc1nnc(NC(=O)c2ccc3c(=O)n4c(nc3c2)CCC4)s1,i,i,i,i,i,i
COc1cc(/C=C/C(=O)NC(C)C)ccc1OCc1ccccc1,i,i,i,i,i,i
O=C(NC(NC(=S)Nc1ccc(Cl)c(Cl)c1)C(Cl)(Cl)Cl)c1ccco1 (stereo not given),29,i,i,i,i,i
CCOc1cc(/C=C(/C#N)c2nc3ccccc3[nH]2)ccc1OCc1ccc(C(=O)O)o1,i,i,i,i,i,i
COc1cc(CN2C[C@@H](CO)O[C@@H](n3cnc4c(NCc5ccncc5)ncnc43)C2)cc(OC)c1OC,i,i,i,i,i,i
COc1ccc(Cn2c(-c3ccc(Br)cc3)c[n+]3ccccc23)cc1,i,41.6,i,i,i,i
Cn1nc(C(=O)N2CCN(C(c3ccccc3)c3ccccc3)CC2)c2ccccc2c1=O,i,i,i,i,i,i
CCOC(=O)[C@]12CCCC=C1N(Cc1ccc(Cl)cc1Cl)C(=O)[C@H](CC(=O)N1CCN(C(=O)c3ccco3)CC1)C2,i,nt,i,nt,nt,i
N#Cc1ccccc1NC(=O)COC(=O)c1c[nH]c2ccccc12,i,i,i,i,i,i
O=C(Nc1ccc(OC(=O)c2ccco2)cc1)c1ccco1,28,i,i,i,i,i
CN1CCC(OC(=O)c2ccccc2Cl)CC1,i,48.4,i,i,i,i
Cc1ccc(S(=O)(=O)N/N=C\c2cn(CC(N)=O)c3ccccc23)cc1,i,i,i,i,i,i
O=C(c1cccc(Cl)c1)C1CCCN(Cc2ccc(N3CCNC3=O)cc2)C1 (stereo not given),i,46,i,i,i,i
CCC(C)N(C(=O)CSc1nc(-c2cccs2)nc2ccccc12)C1CCS(=O)(=O)C1 (stereo not given),i,i,i,i,i,i
CCN(CC)S(=O)(=O)c1cc(NC(=O)C(C)OC(=O)c2[nH]c(C)c(C(C)=O)c2C)ccc1C (stereo not given),i,i,i,i,i,i
Cc1ccc2c(=O)c(CN3CCCCCC3)c(C)[nH]c2c1C,i,72.0,i,i,i,i
COC(=O)C1CCN(Cc2ccc(OCCCN3CCN(c4ccc([N+](=O)[O-])cc4)CC3)cc2)CC1,i,48,i,i,i,i
Cc1cc(C(=O)OCC(=O)NCCC(C)C)c2ccccc2n1,i,i,i,i,i,i
O=C(OCC1CCCN2CCCCC12)c1ccc2c(c1)OCO2 (stereo not given),i,29,i,i,i,i
SMILES,CHO-K1 Ca antag,CHRM1 antagonist,CHO-K1 Ca ag,M1 PAM,CHRM1 agonist,M1 PAM parental
OC(CCN1CCCCC1)(c1ccccc1)c1ccccc1,i,99,i,i,i,i
COc1ccc(NC(=O)c2cc(C3CCCCN3S(C)(=O)=O)on2)c(C)c1 (stereo not given),28,i,i,i,i,i
CC1=NNC(=O)/C1=C\c1cn(-c2ccccc2)nc1-c1cccs1,31,34,i,i,i,i
CN(C)CCCN1c2ccccc2CCc2ccccc21,i,87,i,i,i,i
CC(=O)N1CCc2cc(S(=O)(=O)NC(CC(C)C)C(=O)N3CCCC3)ccc21 (stereo not given),i,i,i,i,i,i
CCOC(=O)C1(C)CCN1C(=O)c1cc(C)n(C(C)(C)C)n1 (stereo not given),i,i,i,i,i,i
CN1CCCC(OC(=O)c2ccccc2F)C1 (stereo not given),i,i,i,i,i,i
CN(C)CCOC(c1ccc(Cl)cc1)c1ccccn1 (stereo not given),i,i,i,i,i,i
CCN(CCCNC(=O)C1CCN(S(=O)(=O)c2cccc3nonc23)CC1)Cc1ccccc1,i,47,i,i,i,i
COc1ccc(CC(=O)NC(=S)Nc2cccc(C)c2)cc1,i,i,i,i,26,i
O=C(Nc1cccc(Br)c1)Oc1cccc2cccnc12,i,43,i,i,i,i
FC(F)(F)c1cccc(Cc2noc(CN3C[C@@H]4CCC[C@H]3C4)n2)c1,i,i,i,i,i,i
O=C(CN1CCCC1)N1c2ccccc2C=Cc2ccccc21,i,90,i,i,i,i
Cc1noc(C)c1C(c1ccccc1)S(=O)(=O)c1ccccc1 (stereo not given),28,i,i,i,i,i
CCc1nc2c(OCC(=O)C(C)(C)C)cccn2c1N(C)C(=O)c1cccs1,i,i,i,i,i,i
CN(Cc1ccccc1)C1=CC(=[N+]2CCCCC2)CC(C)(C)C1,i,39,i,i,i,i
CCCC(O)(CCN1CCOCC1)c1ccc(Br)cc1 (stereo not given),i,78,i,i,i,i
CCC(C)NC(=O)c1c(N)n(/N=C/c2cccnc2)c2nc3ccccc3nc12 (stereo not given),25.1,i,i,i,i,i
COc1ccc(-c2cc(C(F)(F)F)nc(SCCC(=O)Nc3cc(C)on3)n2)cc1,i,i,i,i,i,i
CCCCNC(=O)c1oc2ccc(S(=O)(=O)N3CCCC3)cc2c1C,i,i,i,i,i,i
CC1CCCN(S(=O)(=O)c2ccc(NC(=O)CN3CCN(C)CC3)cc2)C1 (stereo not given),i,22,i,i,i,i
Cc1ccccc1C(=O)Nc1ccc(-c2nc3ccc(C(=O)c4ccccc4)cc3[nH]2)cc1,34,28,i,i,i,i
COC(=O)c1ccc(CN2CCC(Oc3ccc(C(=O)N4CCCCC4)cc3)CC2)cc1,i,97.0,i,i,i,i
CCn1c(=O)c(C(=O)NNC(=O)c2ccccc2Cl)c(O)c2ccccc21,i,i,35,i,18,i
CCCc1cc(=O)oc2cc(OC(C)C(=O)NCC3CCC(C(=O)O)CC3)ccc12 (stereo not given),27,i,i,i,i,i
CNS(=O)(=O)c1ccc(NC(=O)C2c3ccccc3Oc3ccccc32)cc1,i,i,i,i,i,i
COc1cccc(NC(=O)N2CCC(NC(=O)C3CCCCC3)CC2)c1,i,i,i,28,i,i
CCCCNC(=S)N(C)/N=C/c1ccc(OCC(=O)Nc2ccc(OC)cc2)c(OC)c1,i,34,i,i,i,i
